Drawing on PubChem BioAssay (NCI), this text covers growth for 15 compounds.

The structures appear in SMILES notation. Compounds without any hit were thinned out: in the full panel of roughly 83,000, 20% have a hit.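 48-hour exposure, single concentration, 96-well plates; percent growth endpoint where 0 means no net growth. Active: below 10.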 A number with no mark means an inactive call. Activity calls are given as the source filed them.

The test system of the assay is MDA-MB-468 breast. The assay is described as follows: NCI-60 one-dose screen, 48 h (100 = growth as untreated, 0 = no growth, -100 = all killed). The conditions noted are these: 10 µM unless noted.
As to `O=C(Nc1cccc2c1C(=O)c1cccc(Nc3cccc4c3C(=O)c3cccc(NC(=O)c5ccccc5)c3C4=O)c1C2=O)c1ccccc1`, the growth is 126%.

Consider `CC1(C)CNC(=O)N1`, for which the growth was 98.2%.

With `C/C(Cc1ccc(Cl)cc1)=C(/c1ccccc1)c1ccc(OCCN)cc1`, the growth was 97.2%.

Regarding `S=C1SCC(c2ccccc2)S1` (stereo not given), the growth is 99.6%.

On to `CCCCn1cnc2c(SCc3ccc([N+](=O)[O-])cc3)nc(N)nc21`, for which the growth is 80.8%.

`CN1CCN(Cc2ccc(NC(=O)c3cncc(C#Cc4cnc(N)c5cccnc45)c3)cc2C(F)(F)F)CC1`: the growth was 15.8%.

For `COc1ccc(-c2ccc3cnc4sc(-c5ccc(OC)cc5)nc4c3n2)cc1`, the growth is 96.5%.

With `CCN(CC)CCCNCc1cc(-c2ccccc2)nc2cc(Cl)ccc12`, the growth was -25.7% (active).

Consider `COc1cc(CNC(=O)CCCCC[P+](c2ccccc2)(c2ccccc2)c2ccccc2)c(OC)c2c1OCO2`, for which the growth was 6.74% (active).

For `Cc1ccc(NC(=O)c2cc3ccccc3cc2O)c(C)c1`, the growth is 87.6%.

`COc1cc2ncn3c(=O)c4c5c(sc4nc3c2cc1OC)CCCC5`: the growth is 101%.

For `C/C(=C\CCc1ccsc1)CC/C=C(\C)CCCN1CCSCC1`, the growth was 50.1%.

In the case of `Cc1nn(-c2ccc(F)cc2)c2ncnc(Oc3ccc(NC(=O)Nc4ccc(Cl)c(C(F)(F)F)c4)cc3)c12`, the growth is 97.8%.

With `CCN1C(=O)N(c2ccccc2)C2Nn3c(s/c(=C4\C(=O)N(C(C)C)c5ccccc54)c3=O)=NC21` (stereo not given), the growth is 108%.

As for `COc1cc(C(=O)/C=C/c2c(-c3cccs3)nc3sc(C)cn23)cc(OC)c1OC`, the growth is -4.34% (active).
